Reference: PubChem BioAssay AID1563 (The Scripps Research Institute Molecular Screening Center, 2009)
The list shows a part of the results. Unmarked numbers belong to inactive results. Rule as the data show it: active = activation above about 21%; inactive = the rest.

Target: Sphingosine 1-phosphate receptor 1 (Homo sapiens) (UniProt P21453)
Test: S1P1 receptor agonists, human, counter-screen for S1P4 agonist project, cell-based (AID 1563);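 also: 0% = vehicle wells and 100% = reference agonist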
Details: S1P1 agonist cell-based assay, at 4.98 µM, active compounds read high

Sequence of Sphingosine 1-phosphate receptor 1 (Homo sapiens) (P21453 whole entry, looked up): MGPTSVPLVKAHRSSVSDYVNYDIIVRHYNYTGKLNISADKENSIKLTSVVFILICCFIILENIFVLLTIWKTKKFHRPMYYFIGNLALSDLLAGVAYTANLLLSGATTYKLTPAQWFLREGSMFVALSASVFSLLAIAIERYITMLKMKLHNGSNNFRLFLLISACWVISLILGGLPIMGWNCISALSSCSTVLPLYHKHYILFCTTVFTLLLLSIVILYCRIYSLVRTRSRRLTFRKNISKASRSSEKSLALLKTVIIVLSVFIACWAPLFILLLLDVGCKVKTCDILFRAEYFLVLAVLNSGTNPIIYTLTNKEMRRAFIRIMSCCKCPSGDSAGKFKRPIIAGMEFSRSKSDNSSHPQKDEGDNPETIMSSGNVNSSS

SMILES: CC(C)N(CC#CCC1(O)c2ccccc2-c2ccccc21)C(C)C
- activation: 1.18%
